Experiments:
Experiment in all cases: log2 ratio of Biotin-Ahx-Ub-VS probe labelling (fragment/DMSO); higher = less target engagement (more negative = stronger competition), active = hit call of the paper (q ≤ 0.05, log2 ratio ≤ -1)
Details in all cases: compound concentration: 200 uM; treatment time: 3 h
[1] = target: T1, OTUD6B (UniProt Q8N6M0)
T1 sequence (whole entry): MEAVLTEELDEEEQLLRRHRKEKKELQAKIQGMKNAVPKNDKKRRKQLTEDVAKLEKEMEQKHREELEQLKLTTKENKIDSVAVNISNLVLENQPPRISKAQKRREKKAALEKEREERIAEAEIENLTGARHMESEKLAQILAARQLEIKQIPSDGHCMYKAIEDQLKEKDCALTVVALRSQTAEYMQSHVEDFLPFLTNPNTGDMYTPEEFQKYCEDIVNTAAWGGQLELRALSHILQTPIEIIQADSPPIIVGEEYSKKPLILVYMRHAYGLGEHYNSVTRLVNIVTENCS
Procedure, shortened: (§1)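 HEK293T lysate, 495 µg per sample in Tris/CHAPS/IGEPAL buffer with protease inhibitors, was treated in triplicate with fragment at 200 µM or vehicle for 3 h and then with Biotin-Ahx-Ub-VS at 0.5 µM final for 1 h. Labelled DUBs were NeutrAvidin-enriched, digested with LysC and trypsin, and run by diaPASEF LC-MS/MS. Spectronaut label-free quantities were global-median-normalised, and values are average log2 fragment/vehicle ratios by unpaired t-test on proteins with ≥2 unique peptides.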

[2] = target: T2, OTUD7B (UniProt Q6GQQ9)
T2 sequence (whole entry): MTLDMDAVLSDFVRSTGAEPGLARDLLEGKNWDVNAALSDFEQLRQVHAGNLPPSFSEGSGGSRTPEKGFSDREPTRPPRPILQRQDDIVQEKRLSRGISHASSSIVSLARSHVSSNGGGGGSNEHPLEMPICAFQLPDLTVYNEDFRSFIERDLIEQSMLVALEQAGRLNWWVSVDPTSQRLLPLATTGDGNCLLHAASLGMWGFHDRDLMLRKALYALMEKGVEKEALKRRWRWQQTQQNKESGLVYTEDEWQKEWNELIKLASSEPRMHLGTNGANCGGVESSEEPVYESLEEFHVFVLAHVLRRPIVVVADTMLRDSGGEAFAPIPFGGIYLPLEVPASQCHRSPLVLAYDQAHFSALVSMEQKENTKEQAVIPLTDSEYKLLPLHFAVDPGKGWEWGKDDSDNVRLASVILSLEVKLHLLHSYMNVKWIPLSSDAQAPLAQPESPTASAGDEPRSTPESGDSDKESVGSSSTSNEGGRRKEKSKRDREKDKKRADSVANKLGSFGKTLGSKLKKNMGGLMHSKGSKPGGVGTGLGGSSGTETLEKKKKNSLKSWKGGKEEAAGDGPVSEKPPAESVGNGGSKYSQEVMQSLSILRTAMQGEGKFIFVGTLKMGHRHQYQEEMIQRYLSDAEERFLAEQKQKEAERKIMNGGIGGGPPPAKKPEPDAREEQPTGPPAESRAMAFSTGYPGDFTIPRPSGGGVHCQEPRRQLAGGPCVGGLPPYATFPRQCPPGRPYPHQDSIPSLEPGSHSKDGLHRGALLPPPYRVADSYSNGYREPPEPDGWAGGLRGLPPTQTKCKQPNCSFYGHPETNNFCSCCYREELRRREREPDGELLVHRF
Procedure, shortened: as §1

[3] = target: PRPF8 (UniProt Q6P2Q9)
Procedure, shortened: as §1

[4] = target: T3, PSMD7 (UniProt P51665)
T3 sequence (whole entry): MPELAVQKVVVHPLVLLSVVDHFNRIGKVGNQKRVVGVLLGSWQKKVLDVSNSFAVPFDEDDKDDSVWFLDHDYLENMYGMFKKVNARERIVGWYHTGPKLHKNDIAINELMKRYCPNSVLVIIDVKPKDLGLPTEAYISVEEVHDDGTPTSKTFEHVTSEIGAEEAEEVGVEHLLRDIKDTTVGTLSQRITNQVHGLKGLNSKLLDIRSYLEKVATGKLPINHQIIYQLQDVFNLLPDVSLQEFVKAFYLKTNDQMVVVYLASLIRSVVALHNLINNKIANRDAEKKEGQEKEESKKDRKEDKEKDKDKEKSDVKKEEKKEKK
Procedure, shortened: as §1

[5] = target: UCHL1 (UniProt P09936)
Chain of UCHL1 (P09936 whole entry, looked up): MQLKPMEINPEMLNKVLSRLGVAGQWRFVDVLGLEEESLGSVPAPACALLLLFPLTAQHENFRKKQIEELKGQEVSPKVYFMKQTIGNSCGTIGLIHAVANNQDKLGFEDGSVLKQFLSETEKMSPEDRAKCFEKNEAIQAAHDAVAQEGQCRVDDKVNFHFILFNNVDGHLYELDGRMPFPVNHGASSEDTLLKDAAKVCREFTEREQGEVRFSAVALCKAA
Procedure, shortened: as §1

[6] = target: T4, UCHL3 (UniProt P15374)
T4 sequence (whole entry): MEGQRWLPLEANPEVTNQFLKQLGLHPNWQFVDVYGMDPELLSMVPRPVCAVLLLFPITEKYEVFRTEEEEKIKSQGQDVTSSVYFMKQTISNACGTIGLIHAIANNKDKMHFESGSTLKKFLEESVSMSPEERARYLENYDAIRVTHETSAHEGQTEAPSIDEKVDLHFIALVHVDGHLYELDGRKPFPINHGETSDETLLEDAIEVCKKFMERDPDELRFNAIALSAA
Procedure, shortened: as §1

[7] = target: T5, UCHL5 (UniProt Q9Y5K5)
T5 sequence (whole entry): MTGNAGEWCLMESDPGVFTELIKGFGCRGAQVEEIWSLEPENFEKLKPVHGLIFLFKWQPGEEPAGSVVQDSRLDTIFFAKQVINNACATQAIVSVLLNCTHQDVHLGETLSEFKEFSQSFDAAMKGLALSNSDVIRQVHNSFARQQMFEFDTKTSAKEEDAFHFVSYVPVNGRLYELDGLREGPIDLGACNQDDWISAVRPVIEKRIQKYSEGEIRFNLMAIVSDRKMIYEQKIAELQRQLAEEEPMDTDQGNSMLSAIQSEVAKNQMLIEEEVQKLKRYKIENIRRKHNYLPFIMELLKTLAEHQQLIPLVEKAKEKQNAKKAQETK
Procedure, shortened: as §1

[8] = target: USP10 (UniProt Q14694)
Chain of USP10 (Q14694 whole entry): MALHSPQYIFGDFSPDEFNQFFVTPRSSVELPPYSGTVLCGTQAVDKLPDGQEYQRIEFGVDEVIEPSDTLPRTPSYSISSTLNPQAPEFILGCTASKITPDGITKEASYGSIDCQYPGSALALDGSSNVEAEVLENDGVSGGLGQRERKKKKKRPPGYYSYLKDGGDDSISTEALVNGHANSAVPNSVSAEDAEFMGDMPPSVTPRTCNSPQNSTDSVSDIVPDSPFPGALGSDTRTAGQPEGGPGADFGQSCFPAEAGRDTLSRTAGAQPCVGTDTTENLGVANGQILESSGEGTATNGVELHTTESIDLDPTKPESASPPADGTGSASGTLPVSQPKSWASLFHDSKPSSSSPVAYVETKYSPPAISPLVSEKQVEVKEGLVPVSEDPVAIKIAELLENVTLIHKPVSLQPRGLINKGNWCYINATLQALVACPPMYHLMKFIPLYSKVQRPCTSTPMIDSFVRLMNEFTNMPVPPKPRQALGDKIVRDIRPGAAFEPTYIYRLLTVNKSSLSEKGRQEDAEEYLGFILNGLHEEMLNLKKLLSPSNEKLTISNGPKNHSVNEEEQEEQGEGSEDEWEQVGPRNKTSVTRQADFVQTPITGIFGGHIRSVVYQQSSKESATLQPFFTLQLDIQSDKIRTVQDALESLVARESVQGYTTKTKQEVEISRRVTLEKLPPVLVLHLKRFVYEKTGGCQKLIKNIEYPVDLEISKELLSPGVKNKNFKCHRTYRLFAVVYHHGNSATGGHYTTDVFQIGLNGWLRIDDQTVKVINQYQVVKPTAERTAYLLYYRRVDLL
Procedure, shortened: as §1

[9] = target: T6, USP15 (UniProt Q9Y4E8)
T6 sequence (whole entry): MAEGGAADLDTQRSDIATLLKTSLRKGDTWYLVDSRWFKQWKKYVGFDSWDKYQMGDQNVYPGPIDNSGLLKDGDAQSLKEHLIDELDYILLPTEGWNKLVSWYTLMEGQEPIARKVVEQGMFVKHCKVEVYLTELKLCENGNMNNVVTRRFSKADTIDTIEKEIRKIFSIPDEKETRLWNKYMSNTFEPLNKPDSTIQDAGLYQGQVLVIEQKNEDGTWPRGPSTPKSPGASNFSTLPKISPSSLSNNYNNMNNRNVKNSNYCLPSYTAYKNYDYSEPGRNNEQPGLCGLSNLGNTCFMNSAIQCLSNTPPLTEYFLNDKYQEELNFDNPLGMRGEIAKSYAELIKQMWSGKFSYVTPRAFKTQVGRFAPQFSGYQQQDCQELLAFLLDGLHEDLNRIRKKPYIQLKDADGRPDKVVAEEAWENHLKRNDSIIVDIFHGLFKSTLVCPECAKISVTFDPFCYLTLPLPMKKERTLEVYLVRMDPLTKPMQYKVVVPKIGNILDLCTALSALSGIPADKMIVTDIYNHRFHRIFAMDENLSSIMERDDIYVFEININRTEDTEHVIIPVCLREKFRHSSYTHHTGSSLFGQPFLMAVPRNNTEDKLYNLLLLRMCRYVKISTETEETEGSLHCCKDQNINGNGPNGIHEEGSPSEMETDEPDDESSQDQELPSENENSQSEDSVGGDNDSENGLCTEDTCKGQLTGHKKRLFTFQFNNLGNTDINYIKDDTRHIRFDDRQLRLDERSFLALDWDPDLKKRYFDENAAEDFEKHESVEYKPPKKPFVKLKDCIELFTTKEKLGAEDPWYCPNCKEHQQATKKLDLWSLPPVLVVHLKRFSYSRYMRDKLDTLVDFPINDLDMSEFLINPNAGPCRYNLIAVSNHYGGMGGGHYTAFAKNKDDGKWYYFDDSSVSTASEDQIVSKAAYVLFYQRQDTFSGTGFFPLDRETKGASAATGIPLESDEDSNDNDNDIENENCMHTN
Procedure, shortened: as §1

[10] = target: USP16 (UniProt Q9Y5T5)
Chain of USP16 (Q9Y5T5 whole entry, looked up): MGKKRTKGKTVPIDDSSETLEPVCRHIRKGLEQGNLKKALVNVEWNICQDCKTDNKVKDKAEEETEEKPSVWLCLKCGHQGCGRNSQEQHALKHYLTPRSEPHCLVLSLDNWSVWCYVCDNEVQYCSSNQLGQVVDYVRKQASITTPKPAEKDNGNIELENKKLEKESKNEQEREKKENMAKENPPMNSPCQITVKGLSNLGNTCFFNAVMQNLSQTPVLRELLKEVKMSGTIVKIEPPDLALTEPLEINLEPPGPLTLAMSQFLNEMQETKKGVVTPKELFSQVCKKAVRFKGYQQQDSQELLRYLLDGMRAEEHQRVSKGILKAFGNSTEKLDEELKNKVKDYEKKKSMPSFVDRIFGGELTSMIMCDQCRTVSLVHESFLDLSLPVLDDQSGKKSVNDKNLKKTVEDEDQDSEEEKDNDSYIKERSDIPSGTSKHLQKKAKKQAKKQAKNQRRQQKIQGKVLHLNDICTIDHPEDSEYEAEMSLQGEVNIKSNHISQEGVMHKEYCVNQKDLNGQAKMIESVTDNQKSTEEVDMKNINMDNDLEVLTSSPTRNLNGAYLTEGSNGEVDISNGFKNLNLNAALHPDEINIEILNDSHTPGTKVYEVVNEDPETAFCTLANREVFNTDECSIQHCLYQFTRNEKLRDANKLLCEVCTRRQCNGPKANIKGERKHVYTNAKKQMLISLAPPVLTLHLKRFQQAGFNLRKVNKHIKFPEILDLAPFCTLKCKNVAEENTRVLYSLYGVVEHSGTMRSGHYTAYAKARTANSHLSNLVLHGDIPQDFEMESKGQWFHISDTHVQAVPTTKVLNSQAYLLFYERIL
Procedure, shortened: as §1

Measured: log2 ratio of Biotin-Ahx-Ub-VS probe labelling

O=C(CCl)N1CCC(=C(F)CO)C1
inactive: [1] 0.0579 | [2] 0.0673 | [3] 0.202 | [4] 0.0975 | [6] -0.0974 | [7] 0.0121 | [8] -0.107 | [9] -0.156 | [10] -0.506
active: [5] -1.56
